Experimental data as given in PubChem BioAssay (NCATS).
Records with an inconclusive call do not appear. Entries that show only a call come without a potency. Calls of active or inactive are those of the source. Unless noted, the call rests on the fitted dose curve; in most records, active means well fitted curve in the direction sought with a large enough effect; inconclusive means small, poorly fitted or top-dose-only effect, or another doubt; inactive means no such curve, though single readings can be large; an effect the other way counts as inactive or inconclusive.

Key:
[1] = NCATS anti-infectives library activity on HEK293 viability as a counter-qHTS vs the C. elegans viability qHTS (AID 1745854); further: potency means the concentration at half of the fitted maximal effect
How it was run: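 Cytotoxicity counter-screen to a worm viability qHTS: CellTiter-Glo luminescence read 10 min after reagent addition. Compounds (final up to 41.7 uM, a 1:5 dilution series) incubated 24 hr at 37C with 1,500 HEK293 cells per well; digitonin control.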

[2] = target: Cytochrome P450 1A2 (Homo sapiens) (UniProt P05177); test: p450-cyp1a2 (AID 410; calls by dose curve; further: potency means the concentration at half of the fitted maximal effect)
Sequence of Cytochrome P450 1A2 (Homo sapiens) (P05177 whole entry, looked up): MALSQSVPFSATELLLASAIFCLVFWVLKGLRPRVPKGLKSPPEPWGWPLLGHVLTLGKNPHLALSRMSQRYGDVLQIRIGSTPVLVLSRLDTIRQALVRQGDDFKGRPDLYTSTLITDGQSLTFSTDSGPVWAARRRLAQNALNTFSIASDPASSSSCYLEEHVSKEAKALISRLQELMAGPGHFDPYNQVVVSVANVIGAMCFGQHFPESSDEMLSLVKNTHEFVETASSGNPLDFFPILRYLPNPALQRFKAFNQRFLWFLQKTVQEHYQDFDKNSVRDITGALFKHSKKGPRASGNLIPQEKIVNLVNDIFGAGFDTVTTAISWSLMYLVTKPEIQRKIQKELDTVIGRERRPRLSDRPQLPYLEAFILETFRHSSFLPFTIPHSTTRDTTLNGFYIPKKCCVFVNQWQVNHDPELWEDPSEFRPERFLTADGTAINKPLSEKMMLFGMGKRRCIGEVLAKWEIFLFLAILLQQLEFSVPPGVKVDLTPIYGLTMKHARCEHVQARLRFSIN
How it was run: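 Luminescent demethylation readout: Luciferin-ME (100uM, equal to Km) turned over by 20nM CYP1A2 for 60 min at room temperature after NADPH regeneration addition, following 10 min compound preincubation. Normalization used 57 uM furafylline as full inhibition.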

[3] = target: Glucocorticoid receptor (Homo sapiens) (UniProt P04150); test: GR-GFP Redistribution (AID 450;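 active means compounds whose dose series gives a full or clear partial fitted curve of increased nuclear translocation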; further: potency means the concentration at half of the fitted maximal effect); conditions: U2OS GR-GFP nuclear translocation, laser cytometry, 2 h
Sequence of Glucocorticoid receptor (Homo sapiens) (P04150 whole entry, looked up, the tested form may be a part): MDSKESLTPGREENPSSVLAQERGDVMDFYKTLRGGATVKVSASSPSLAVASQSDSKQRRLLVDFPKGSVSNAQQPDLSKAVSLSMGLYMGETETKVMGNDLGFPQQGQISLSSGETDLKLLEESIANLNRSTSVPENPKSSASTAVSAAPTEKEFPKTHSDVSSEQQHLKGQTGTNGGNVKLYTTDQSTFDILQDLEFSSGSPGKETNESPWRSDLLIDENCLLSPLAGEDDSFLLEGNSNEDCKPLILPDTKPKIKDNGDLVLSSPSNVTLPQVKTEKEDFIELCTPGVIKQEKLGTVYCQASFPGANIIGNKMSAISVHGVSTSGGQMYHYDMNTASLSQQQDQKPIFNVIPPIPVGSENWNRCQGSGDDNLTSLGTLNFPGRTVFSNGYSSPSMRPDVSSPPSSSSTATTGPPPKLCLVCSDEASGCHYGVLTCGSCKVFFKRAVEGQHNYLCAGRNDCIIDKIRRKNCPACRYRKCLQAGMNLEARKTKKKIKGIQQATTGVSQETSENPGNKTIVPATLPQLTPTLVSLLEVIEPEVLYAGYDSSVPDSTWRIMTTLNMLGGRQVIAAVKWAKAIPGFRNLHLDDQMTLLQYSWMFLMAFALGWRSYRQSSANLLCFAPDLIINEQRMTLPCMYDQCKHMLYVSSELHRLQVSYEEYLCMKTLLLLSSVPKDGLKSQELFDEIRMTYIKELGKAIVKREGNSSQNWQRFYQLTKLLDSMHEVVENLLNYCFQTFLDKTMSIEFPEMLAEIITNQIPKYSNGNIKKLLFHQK

[4] = target: Glucocorticoid receptor (Homo sapiens) (UniProt P04150); test: GR-EFC Redistribution (AID 451; calls by dose curve; further: potency means the concentration at half of the fitted maximal effect); conditions: CHO-K1 GR-EFC translocation, beta-gal luminescence, 2 h
How it was run: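 CHO-K1 cells stably expressing nuclear-localized β-gal enzyme acceptor and GR fused C-terminally to the enzyme donor fragment; ligand-driven nuclear translocation restores β-gal by complementation. Compounds titrated up to 46 uM final, 2 h at 37 °C; luminescence read.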

[5] = target: Mitogen-activated protein kinase 10 (Mus musculus) (UniProt Q61831); test: JNK3 AlphaScreen Assay (AID 530; active means well fitted curve in either direction with a large enough effect, not every such curve was filed as active;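 further: kinase came from lysate of stimulated human HepG2 cells; signal reports phosphorylation of biotinylated GST-cJun 1-79 at Ser73 with 10 µM ATP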)
How it was run: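 Phosphorylation of biotinylated GST-cJun(1-79) at Ser73 is measured by AlphaScreen proximity luminescence. Enzyme is JNK3 in HepG2 lysates activated with interleukin-1beta and tumor necrosis factor alpha; ATP is 10 uM final.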

[6] = target: 3',5'-cyclic-AMP phosphodiesterase 4B (Homo sapiens) (UniProt Q07343); test: qHTS Assay for Inhibitors of PDE-IV (AID 607; active means well fitted activation curve with a large enough effect in the main read-out, with a control signal flat, not every such curve was filed as active)
Sequence of 3',5'-cyclic-AMP phosphodiesterase 4B (Homo sapiens) (Q07343 whole entry, looked up): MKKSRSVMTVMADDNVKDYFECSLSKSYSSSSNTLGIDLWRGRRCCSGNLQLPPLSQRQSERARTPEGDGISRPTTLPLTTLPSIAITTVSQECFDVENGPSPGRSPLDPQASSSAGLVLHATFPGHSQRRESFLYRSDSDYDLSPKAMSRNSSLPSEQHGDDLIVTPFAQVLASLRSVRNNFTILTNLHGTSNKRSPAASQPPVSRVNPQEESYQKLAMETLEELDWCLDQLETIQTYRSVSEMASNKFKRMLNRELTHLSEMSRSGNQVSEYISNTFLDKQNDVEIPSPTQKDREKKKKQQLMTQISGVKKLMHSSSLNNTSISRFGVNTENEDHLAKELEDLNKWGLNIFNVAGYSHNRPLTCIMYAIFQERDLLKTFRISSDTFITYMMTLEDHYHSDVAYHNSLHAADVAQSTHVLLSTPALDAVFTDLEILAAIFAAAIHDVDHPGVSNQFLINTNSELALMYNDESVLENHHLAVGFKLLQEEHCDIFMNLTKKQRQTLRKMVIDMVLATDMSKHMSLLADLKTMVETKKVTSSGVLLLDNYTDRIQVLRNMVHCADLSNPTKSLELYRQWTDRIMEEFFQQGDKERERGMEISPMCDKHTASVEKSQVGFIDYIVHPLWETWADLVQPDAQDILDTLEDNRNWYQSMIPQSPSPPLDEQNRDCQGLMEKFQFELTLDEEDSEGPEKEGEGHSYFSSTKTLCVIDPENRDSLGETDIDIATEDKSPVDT
How it was run: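 HEK293 ACTOne cells with CNG channel (1000/well), endogenous PDE4; membrane potential dye, compounds up to 22.9 uM final. Fluorescence Ex 535/Em 590; RO 20-1724 (100 uM final) as reference.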

[7] = target: Cytochrome P450 2C9 (Homo sapiens) (UniProt P11712); test: qHTS Assay for Inhibitors and Substrates of Cytochrome P450 2C9 (AID 883); further: nearly all actives have a fitted effect of over 60% in size
Sequence of Cytochrome P450 2C9 (Homo sapiens) (P11712 whole entry, looked up): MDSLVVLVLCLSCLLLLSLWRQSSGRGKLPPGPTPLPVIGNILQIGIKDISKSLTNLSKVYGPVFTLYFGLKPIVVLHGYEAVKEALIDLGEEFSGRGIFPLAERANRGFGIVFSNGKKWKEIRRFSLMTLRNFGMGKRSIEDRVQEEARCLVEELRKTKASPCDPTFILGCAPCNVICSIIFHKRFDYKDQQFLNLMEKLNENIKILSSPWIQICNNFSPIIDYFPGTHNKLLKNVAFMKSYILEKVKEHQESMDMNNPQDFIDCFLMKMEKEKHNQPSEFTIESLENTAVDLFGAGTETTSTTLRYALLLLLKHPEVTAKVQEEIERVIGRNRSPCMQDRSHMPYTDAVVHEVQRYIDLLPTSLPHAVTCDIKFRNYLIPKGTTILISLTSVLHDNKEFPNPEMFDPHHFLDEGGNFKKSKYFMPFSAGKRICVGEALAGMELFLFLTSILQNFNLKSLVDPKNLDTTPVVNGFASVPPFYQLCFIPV
How it was run: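 Human CYP2C9 (10nM) hydroxylated Luciferin-H (100uM, at its KM) to luciferin in 25mM KPO4. Compound was preincubated 10 min at 37C, then NADPH regeneration started a 60 min reaction at 37C. Luminescence was read after detection reagent, normalized to 57uM sulphaphenazole.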

[8] = target: Cytochrome P450 3A4 (Homo sapiens) (UniProt P08684); test: qHTS Assay for Inhibitors and Substrates of Cytochrome P450 3A4 (AID 884); further: potency means the concentration at half of the fitted maximal effect; nearly all actives have a fitted effect of over 50% in size
Sequence of Cytochrome P450 3A4 (Homo sapiens) (P08684 whole entry, looked up): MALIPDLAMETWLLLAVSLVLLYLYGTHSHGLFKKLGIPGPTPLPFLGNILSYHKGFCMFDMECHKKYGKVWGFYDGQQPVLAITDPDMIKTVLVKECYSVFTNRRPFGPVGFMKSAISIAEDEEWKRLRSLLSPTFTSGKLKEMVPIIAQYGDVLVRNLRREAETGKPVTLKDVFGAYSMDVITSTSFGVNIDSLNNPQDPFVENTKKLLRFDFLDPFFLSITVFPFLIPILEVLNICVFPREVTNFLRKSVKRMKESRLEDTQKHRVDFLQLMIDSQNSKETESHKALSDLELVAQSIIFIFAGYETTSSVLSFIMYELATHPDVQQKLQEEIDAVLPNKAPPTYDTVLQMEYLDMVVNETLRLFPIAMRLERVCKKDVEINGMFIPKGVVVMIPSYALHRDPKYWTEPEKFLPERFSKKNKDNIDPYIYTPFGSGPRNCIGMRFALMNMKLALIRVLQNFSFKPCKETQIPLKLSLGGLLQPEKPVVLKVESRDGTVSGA
How it was run: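 Luminescent readout of luciferin produced by CYP3A4 (20 nM) dealkylation of Luciferin-PPXE, 25 uM (its KM). NADPH-driven reaction ran 60 min at RT after 10 min compound preincubation; data scaled to 57 uM ketoconazole as 100% inhibition.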

[9] = target: Cytochrome P450 3A4 (Homo sapiens) (UniProt P08684); test: qHTS Assay for Activators of Cytochrome P450 3A4 (AID 885); further: nearly all actives have a fitted effect of over 65% in size
How it was run: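 Human CYP3A4 dealkylates Luciferin-PPXE to luciferin, which luciferase detection converts to light. Substrate was at its KM (25uM), buffer 200mM KPO4, reaction 60 min at RT.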

[10] = target: Cytochrome P450 2D6 (Homo sapiens) (UniProt P10635); test: qHTS Assay for Inhibitors and Substrates of Cytochrome P450 2D6 (AID 891);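 further: luciferin methyl ether substrate demethylated by CYP2D6 with NADPH regeneration; nearly all actives have a fitted effect of over 60% in size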
Sequence of Cytochrome P450 2D6 (Homo sapiens) (P10635 whole entry, looked up): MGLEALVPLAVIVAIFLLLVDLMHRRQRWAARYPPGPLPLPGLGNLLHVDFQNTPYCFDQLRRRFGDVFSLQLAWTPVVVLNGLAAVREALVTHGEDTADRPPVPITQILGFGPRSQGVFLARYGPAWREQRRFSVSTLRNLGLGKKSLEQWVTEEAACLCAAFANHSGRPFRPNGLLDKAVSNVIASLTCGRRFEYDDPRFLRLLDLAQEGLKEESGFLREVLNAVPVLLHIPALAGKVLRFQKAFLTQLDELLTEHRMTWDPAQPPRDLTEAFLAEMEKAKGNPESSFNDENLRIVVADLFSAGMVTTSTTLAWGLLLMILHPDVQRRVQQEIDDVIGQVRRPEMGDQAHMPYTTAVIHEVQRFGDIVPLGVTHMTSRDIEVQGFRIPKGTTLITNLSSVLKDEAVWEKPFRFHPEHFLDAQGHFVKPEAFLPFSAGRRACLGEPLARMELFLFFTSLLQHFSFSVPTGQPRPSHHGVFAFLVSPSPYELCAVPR
How it was run: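 Luminescent read-out of luciferin formed by 5 nM human CYP2D6 demethylating 30 uM Luciferin-ME EGE (Km level) over 60 min at room temperature after NADPH regeneration addition. Data normalized to full inhibition by 1.43 uM quinidine.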

[11] = target: Cytochrome P450 2C19 (Homo sapiens) (UniProt P33261); test: qHTS Assay for Inhibitors and Substrates of Cytochrome P450 2C19 (AID 899); further: nearly all actives have a fitted effect of over 60% in size
Sequence of Cytochrome P450 2C19 (Homo sapiens) (P33261 whole entry, looked up): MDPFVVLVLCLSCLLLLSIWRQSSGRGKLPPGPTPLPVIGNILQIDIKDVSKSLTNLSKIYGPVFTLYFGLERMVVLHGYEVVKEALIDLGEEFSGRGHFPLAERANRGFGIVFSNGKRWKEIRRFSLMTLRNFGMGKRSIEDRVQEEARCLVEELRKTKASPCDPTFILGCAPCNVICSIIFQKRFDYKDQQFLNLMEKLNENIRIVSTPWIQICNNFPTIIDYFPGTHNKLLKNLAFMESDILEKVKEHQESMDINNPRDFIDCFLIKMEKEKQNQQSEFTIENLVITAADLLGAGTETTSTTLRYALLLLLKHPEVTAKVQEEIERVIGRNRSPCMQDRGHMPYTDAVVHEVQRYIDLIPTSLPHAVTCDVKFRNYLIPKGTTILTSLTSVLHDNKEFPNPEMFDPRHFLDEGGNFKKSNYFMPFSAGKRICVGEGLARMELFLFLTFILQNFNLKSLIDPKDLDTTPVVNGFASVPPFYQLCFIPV
How it was run: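 Human CYP2C19 (5nM) with Luciferin-H EGE at 10uM (its KM) in 50mM KPO4 was preincubated with compound for 10 min at 37C. NADPH regeneration started a 60 min 37C reaction. Luciferin was read by luminescence, normalized to 57uM ketoconazole.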

[12] = target: Catechol O-methyltransferase (Homo sapiens) (UniProt P21964); test: Confirmatory Screen for Target Class Profiling of Small Molecule Inhibitors of Methyltransferases (AID 1745852); conditions: MTase-Glo luminescence, SAH detection, recombinant enzyme; measured here: COMT max response; stronger effect = lower value
Sequence of Catechol O-methyltransferase (Homo sapiens) (P21964 whole entry, looked up): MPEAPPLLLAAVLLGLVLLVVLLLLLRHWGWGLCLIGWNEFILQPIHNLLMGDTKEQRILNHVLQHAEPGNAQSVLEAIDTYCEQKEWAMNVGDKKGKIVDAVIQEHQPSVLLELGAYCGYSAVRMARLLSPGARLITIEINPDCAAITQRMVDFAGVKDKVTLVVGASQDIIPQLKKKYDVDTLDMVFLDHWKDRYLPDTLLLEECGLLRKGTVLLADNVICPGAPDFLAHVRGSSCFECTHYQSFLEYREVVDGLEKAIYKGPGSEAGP

[13] = target: Guanidinoacetate N-methyltransferase (Homo sapiens) (UniProt Q14353); test: as above; conditions: activity change, negative = inhibition: at 57.3 µM (top of the series) unless noted
[14] = target: Nicotinamide N-methyltransferase (Homo sapiens) (UniProt P40261); test: as above; conditions: MTase-Glo luminescence, SAH detection, recombinant enzyme; measured here: NNMT max response; stronger effect = lower value
Sequence of Nicotinamide N-methyltransferase (Homo sapiens) (P40261 whole entry, looked up): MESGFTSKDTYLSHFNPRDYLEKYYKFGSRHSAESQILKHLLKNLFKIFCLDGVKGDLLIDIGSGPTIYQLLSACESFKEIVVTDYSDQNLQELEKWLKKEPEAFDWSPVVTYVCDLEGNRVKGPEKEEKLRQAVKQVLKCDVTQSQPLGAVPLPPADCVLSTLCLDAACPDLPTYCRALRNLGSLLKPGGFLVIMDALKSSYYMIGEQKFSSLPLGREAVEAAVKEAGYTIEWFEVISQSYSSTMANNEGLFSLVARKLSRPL

[15] = target: Phenylethanolamine N-methyltransferase (Homo sapiens) (UniProt P11086); test: as above; conditions: MTase-Glo luminescence, SAH detection, recombinant enzyme; measured here: PNMT max response; stronger effect = lower value
Sequence of Phenylethanolamine N-methyltransferase (Homo sapiens) (P11086 whole entry, looked up): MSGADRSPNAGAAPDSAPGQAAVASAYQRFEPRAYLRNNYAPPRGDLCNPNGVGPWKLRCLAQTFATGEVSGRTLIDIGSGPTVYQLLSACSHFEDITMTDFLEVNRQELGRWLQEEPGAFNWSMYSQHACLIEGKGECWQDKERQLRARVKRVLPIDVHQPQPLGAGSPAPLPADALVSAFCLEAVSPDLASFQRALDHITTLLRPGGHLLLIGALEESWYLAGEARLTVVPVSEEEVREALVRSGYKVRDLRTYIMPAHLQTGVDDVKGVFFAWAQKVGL

## O=c1cc(-c2ccc(O)cc2)oc2cc(O)c(O)c(O)c12
[1]
  Potency: inactive

## C/C(=N\NC(=O)C(NC(=O)c1ccccc1)c1n[nH]c(=O)c2ccccc12)c1cccc(Br)c1 (stereo not drawn)
[1]
  Potency: inactive

## Cc1cnc(C(=O)N[C@H]2CCCCC/C=C\[C@@H]3C[C@@]3(C(=O)NS(=O)(=O)C3CC3)NC(=O)[C@@H]3C[C@@H](Oc4nc5ccccc5c5ccccc45)CN3C2=O)cn1
[1]
  Potency: inactive

## CCCCc1ccc(O)cc1O
[1]
  Potency: inactive

## CN(C)c1nc2c(Br)c(Br)c(Br)c(Br)c2n1CC(=O)O
[1]
  Potency: inactive

## C=CC(=O)N1C/C(=C\c2ccc([N+](=O)[O-])cc2)C(=O)/C(=C/c2ccc([N+](=O)[O-])cc2)C1
[1]
  Potency: 1.41 µM (active)

## COc1ccc(-c2oc3ccc(C)cc3c(=O)c2O)cc1OC
[2]
  Potency: 251 nM (active)
[3]
  Potency: > 46 µM (inactive)
[4]
  Potency: > 46 µM (inactive)
[5]
  Potency: inactive
[6]
  Potency: inactive
[7]
  Potency: inactive
[8]
  Potency: 3.98 µM (active)
[9]
  outcome: inactive
[10]
  Potency: inactive
[11]
  Potency: inactive
[12]
  activity: -1%
[13]
  activity change, negative = inhibition: 0%
[14]
  activity: 1.6%
[15]
  activity: 4.32%

## OC[C@H]1O[C@@H](Oc2c(O)cc(O)cc2/C=C/c2ccc(O)cc2)[C@H](O)[C@@H](O)[C@@H]1O
[1]
  Potency: inactive

## O=C(NCc1c(F)cc(F)cc1F)c1cn2c(c(O)c1=O)C(=O)N1C3CCC(C3)OC1C2 (stereo not drawn)
[1]
  Potency: inactive

## Cc1ccc(C(=O)NCCCCCC(=O)Nc2ccccc2N)cc1
[1]
  Potency: inactive

## COc1cnc(-n2cnc(C)n2)c2c1c(C(=O)C(=O)N1CCN(C(=O)c3ccccc3)CC1)cn2COP(=O)(O)O
[1]
  Potency: inactive

## COc1cc(O)c2c(=O)cc(-c3ccc(O)cc3)oc2c1
[1]
  Potency: inactive

## COc1cc2c(c(OC)c1OC)-c1c(cc(OC)c(OC)c1OC)CC(C)C(C)C2 (stereo not drawn)
[1]
  Potency: inactive

## Cc1cn([C@H]2O[C@@H](CO)[C@H](O)[C@H]2F)c(=O)[nH]c1=O
[1]
  Potency: inactive

## COC(=O)[C@H](CCSC)NC(=O)c1ccc(NC[C@@H](N)CS)cc1-c1ccccc1
[1]
  Potency: inactive

## COC(=O)c1cc(OC)c2c(c1-c1c(CO)cc(OC)c3c1OCO3)OCO2
[1]
  Potency: inactive

## CC(=O)N1CCC(C(=O)N(CCCN2CCC(Cc3ccc(C(N)=O)cc3)CC2)c2ccc(C)c(Cl)c2)CC1
[1]
  Potency: inactive

## CC(=O)Nc1ccc(C)c(C(=O)N[C@H](C)c2cccc3ccccc23)c1
[1]
  Potency: inactive

## O=C(O)[C@H]1O[C@@H](Oc2cc3oc(-c4ccccc4)cc(=O)c3c(O)c2O)[C@H](O)[C@@H](O)[C@@H]1O
[1]
  Potency: inactive

## CC(C)CS(=O)(=O)c1oc(-c2ccc(F)cc2)nc1S(=O)(=O)c1ccccc1
[1]
  Potency: 3.98 µM (active)
